# Laboratory results as given in the supplement of paper PMC12340641.
# Counter-ions that a name gives are not always drawn.
# Columns and labels:
# [1] = biological target: IKZF1 (dCK*-IKZF1 fusion in HEK293FT) (UniProt Q13422); experiment: inhibition of IKZF1 HTRF signal (DMSO = 0%, pomalidomide 10 uM = 100%); higher = lower IKZF1 protein level; conditions: compound concentration: 5 uM, overnight (~20 h)
# Method in brief: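 For percent inhibition of IKZF1 signal, each plate was normalised to vehicle and to a reference degrader. Cells were HEK293FT stably expressing an IKZF1 fusion, plated at 2000/well in 384-well format and treated overnight at 37 °C with 5 μM compound, one well each. Lysates were probed overnight with a commercial HTRF total-IKZF1 antibody kit, with the 665/620 nm ratio background-subtracted and vehicle and degrader fixed at 0% and 100%.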
# HEK293FT dCK*-only = experiment: relative growth in counter assay (no AraC = 100%, AraC + DMSO = 0%); higher = more growth rescue independent of IKZF1; conditions: compound concentration: 5 uM; AraC concentration: 0.3 uM; overnight pretreatment + 4 days AraC
# Method in brief: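 HEK293FT cells carrying only an engineered kinase construct were plated at 300 per well (384-well) and given 5 μM compound 2 h later. Following overnight at 37 °C, a nucleoside suicide substrate (0.3 μM) plus medium was added for 4 days. Hoechst 33342-stained nuclei were imaged and counted on day 5, with 100% assigned to wells without suicide substrate and 0% to substrate plus vehicle on each plate.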
# HEK293FT dCK*-IKZF1 = experiment: relative growth recovery (pomalidomide 10 uM = 100%, DMSO = 0%); higher = more growth rescue (IKZF1 fusion degradation); conditions: compound concentration: 5 uM; AraC concentration: 0.3 uM; overnight pretreatment + 4 days AraC
# Method in brief: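 Means of duplicates from different days are given for growth recovery, normalised per plate against a reference degrader and vehicle. The reference degrader set the 100% level and vehicle the 0% level. HEK293FT cells stably expressing a deoxycytidine kinase–IKZF1 fusion (300/well, 384-well) received 5 μM compound 2 h after seeding and, after overnight at 37 °C, 0.3 μM of a nucleoside suicide substrate plus medium for 4 days. Nuclei stained with Hoechst 33342 were then counted by whole-well imaging on day 5.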
# Chain of IKZF1 (dCK*-IKZF1 fusion in HEK293FT) (Q13422 whole entry, looked up, the tested form may be a part): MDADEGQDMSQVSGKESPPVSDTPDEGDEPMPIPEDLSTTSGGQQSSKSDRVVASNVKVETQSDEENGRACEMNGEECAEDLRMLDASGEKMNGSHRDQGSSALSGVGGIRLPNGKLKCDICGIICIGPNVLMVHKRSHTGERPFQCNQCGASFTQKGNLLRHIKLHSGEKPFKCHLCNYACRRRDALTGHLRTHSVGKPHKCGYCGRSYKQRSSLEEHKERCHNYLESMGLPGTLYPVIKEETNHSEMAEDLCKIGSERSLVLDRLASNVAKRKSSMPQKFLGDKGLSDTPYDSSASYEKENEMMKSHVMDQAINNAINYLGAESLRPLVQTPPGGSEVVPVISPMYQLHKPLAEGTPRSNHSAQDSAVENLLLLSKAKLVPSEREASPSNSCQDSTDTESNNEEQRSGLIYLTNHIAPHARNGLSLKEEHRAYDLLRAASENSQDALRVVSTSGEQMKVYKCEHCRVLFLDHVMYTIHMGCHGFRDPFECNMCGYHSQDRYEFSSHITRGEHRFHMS
Compound,inhibition of IKZF1 HTRF signal [1] [%],relative growth in counter assay (HEK293FT dCK*-only) [%],relative growth recovery (HEK293FT dCK*-IKZF1) [%]
C=CCc1ccc(O)c(-c2cc(CC=C)ccc2O)c1 [Magnolol],-27.1,-9.5,2.08
CN1CCCCC1CCN1c2ccccc2Sc2ccc(S(C)=O)cc21 (stereo unspecified) [mesoridazine besylate],-49.8,10.8,-0.555
S=C=Nc1ccc(N=C=S)cc1,20.8,3.25,-1.61
O=C(c1cccc(Cl)c1F)N1CCN(Cc2cccc(Nc3nccs3)n2)CC1,-54.8,-32.1,-11.2
CNC[C@H](O)c1ccc(O)c(O)c1 [Epinephrine (L-(-)-Epinephrine-(+)-Bitartrate)],-25.3,-10.5,-3.19
C=CCNc1c(O)cc2c(O)c1C[C@@H](C)C[C@H](OC)[C@H](O)[C@@H](C)/C=C(\C)[C@H](OC(N)=O)[C@@H](OC)/C=C\C=C(/C)C(=O)N2 [Retaspimycin (Hydrochloride)],-31,-34.5,-10.9
Nc1ncn([C@H]2C[C@H](O)[C@@H](CO)O2)c(=O)n1 [decitabine],27.4,-31.5,-10.8
C=CC[C@@H]1/C=C(\C)C[C@H](C)C[C@H](OC)[C@H]2O[C@@](O)(C(=O)C(=O)N3CCCC[C@H]3C(=O)O[C@H](/C(C)=C/[C@@H]3CC[C@@H](O)[C@H](OC)C3)[C@H](C)[C@@H](O)CC1=O)[C@H](C)C[C@@H]2OC [Tacrolimus],-32.9,18.6,12.2
C[n+]1c2cc(N)ccc2cc2ccc(N)cc21,69.3,-34.9,-15
CC/C(=C(\c1ccc(O)cc1)c1ccc(OCCN(C)C(=O)COCCOCCOCCOc2cccc(C(=O)c3csc([C@@H]4CCCN4C(=O)[C@@H](NC(=O)[C@H](C)NC)C4CCCCC4)n3)c2)cc1)c1ccccc1,13.9,-31.8,-11.5
CC1=C(C(=O)OC(C)C)C(c2cccc([N+](=O)[O-])c2)C(C(=O)OC2CN(C(c3ccccc3)c3ccccc3)C2)=C(N)N1 (stereo unspecified) [Azelnidipine],10.4,12.8,0.07
C=CC(=O)Nc1cccc(Oc2nc(Nc3ccc(N4CCN(C)CC4)cc3)nc3ccsc23)c1 [Olmutinib],-18.2,-23.3,-7.07
Cc1cc(C2CCCCC2)n(O)c(=O)c1,-23.8,-24.9,-10.6
Clc1ccc(C(Cn2ccnc2)OCc2ccc(Sc3ccccc3)cc2)c(Cl)c1 (stereo unspecified) [Fenticonazole nitrate],-51.2,-4.73,0.87
C=C1C(=O)O[C@@H]2[C@H]3O[C@]3(C)CC/C=C(\C)CC[C@@H]12 [parthenolide-(alternate-stereo)],-27.7,-34.4,-12.4
COc1ncnc(NS(=O)(=O)c2ccc(N)cc2)c1OC,-56.1,-8.08,0.355
CCN(c1ccccc1)c1cc(NC)[n+](C)c(C)n1,26.3,3.09,-0.645
O=C(Nc1cccc(Cl)c1)Nc1ncc(CCNc2ncnc3ccsc23)s1 [SNS-314 methanesulfonate],-27,-30.3,-6.71
O=C1C=CC(=O)C2=C1C1c3ccccc3C2c2ccccc21,-32.2,-0.91,-0.735
C=CC(=O)c1ccc2ccccc2c1 [JAK3-inhibitor-V],-28.5,-15.1,0.695
O=C(Nc1ccc(S(=O)(=O)Nc2ccccc2Cl)c(Cl)c1)c1ccccn1,25.4,1.67,-1.18
C=C1/C(=C/C=C2\CCC[C@]3(C)[C@@H]([C@H](C)/C=C/[C@@H](C)C(C)C)CC[C@@H]23)C[C@@H](O)C[C@@H]1O [Doxercalciferol (Hectorol)],-23,1.09,2.85
CC(=O)N(OCc1ccccc1)[C@@H]1c2cc(C#N)ccc2OC(C)(C)[C@H]1O,-1.85,4.48,-0.925
CC(C)(C)CC(C)(C)c1ccc(OCCOCC[N+](C)(C)Cc2ccccc2)cc1,16,-7.09,-0.695
Cn1c(NCCN(CCO)CCCc2ccc([N+](=O)[O-])cc2)cc(=O)n(C)c1=O [nifekalant],-33.5,-3.87,3.56
O=C(O)c1cc(N=Nc2ccc(O)c(C(=O)O)c2)ccc1O [Olsalazine Na],-197,1.54,-1.08
OCCN1CCN(CCCN2c3ccccc3Sc3ccc(C(F)(F)F)cc32)CC1 [Fluphenazine  HCl],-52.5,15.7,5.51
